The whole screen tested about 320,000 compounds, of which about 2,100 (0.66%) were called active. Not shown: some 53% with an inconclusive outcome. The call rests on the fitted dose curve; in most records, active means well fitted inhibition curve with a large enough effect in the signal ratio, with a control signal flat (not every such curve was filed as active); inconclusive means small, poorly fitted or top-dose-only effect, or effect the other way, or a change in a side signal; inactive means flat fitted curve, though single readings scatter; the % refers to the signal ratio. What follows is part of a selection rich in actives, with near analogues and random picks from the rest.
Potency means the concentration at half of the fitted maximal effect.

The nature of the experiment: qHTS Assay for Lipid Storage Modulators in Drosophila S3 Cells.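 On cell number change: cells counted by Cell Tracker Red CMTPX staining in the red channel.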 On lipid storage change, negative = inhibition: on the % scale 0 is the no-effect control and ±100 the full control effect. Conditions: BODIPY lipid droplet fluorescence, 18-24 h, cells fed with added oleic acid; cell number change: measured here: cell count max response; series mostly up to 46.1 µM; lipid storage change, negative = inhibition: at the top concentration. The essentials:
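Drosophila S3 cells got compounds at several concentrations plus oleic acid (400 uM solution). Laser-scanning cytometry with 488 nm excitation read lipid droplets at 500-530 nm and cells at 575-640 nm. Percent activity was relative to 20 uM Triacsin C.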
For the compound `O=C(C1COc2ccccc2O1)N1CCCCC1` (stereo unspecified), the “lipid storage change, negative = inhibition” value is -14.7% (inactive) and the cell number change was 3.75%.

Take `O=C(Nc1ccc(F)cc1)C1CCCN(S(=O)(=O)c2ccc3[nH]c(=O)ccc3c2)C1` (stereo unspecified): the “lipid storage change, negative = inhibition” value is -12.6% (inactive) and the cell number change is 23.9%.

As to `CCOC(=O)c1nc2sc(C)c(C)c2c(=O)[nH]1`, the “lipid storage change, negative = inhibition” value was 5.14% (inactive) and the cell number change was -3.45%.

Turning to `CCCCN(C(=O)c1cccc(S(=O)(=O)N2CC(C)OC(C)C2)c1)c1c(N)n(CCCC)c(=O)[nH]c1=O` (stereo unspecified), the “lipid storage change, negative = inhibition” value is 7.24% (inactive) and the cell number change was 6.37%.

In the case of `Cc1cn(Cc2ccccc2)c(=O)[nH]c1=O`, the “lipid storage change, negative = inhibition” value was -2.22% (inactive) and the cell number change was -5.94%.

Regarding `COC(=O)c1cc(OC)c(OC)c(OC)c1NC(=O)c1ccc(S(=O)(=O)N(C)C)cc1`, the result was inactive and the cell number change is -4.59%.

Turning to `CCCN(CCC)CCCNC(=O)C1CCC(CNS(=O)(=O)c2cccc3nsnc23)CC1` (stereo unspecified), the compound was called inactive and the cell number change was -15%.

Consider `COc1ccc(/C=C/C(=O)N2CCNC(=O)C2)c(OC)c1`, for which the “lipid storage change, negative = inhibition” value is -28.8% (inactive).

`CCCCOC(=O)C1C2C=CC3(CN(CCc4ccccc4)C(=O)C13)O2` (stereo unspecified): the “lipid storage change, negative = inhibition” value was 9.44% (inactive) and the cell number change was -8.47%.

As to `O=S(=O)(c1ccccc1)N1CCN(C2CCN(Cc3ccccc3)CC2)CC1`, the “lipid storage change, negative = inhibition” value was 2.03% (inactive) and the cell number change came to 9.59%.

On to `CC(C(=O)N1CCc2ccccc21)N1CCN(c2ccccn2)CC1` (stereo unspecified), for which the Potency is 23.1 µM (active) and the cell number change was 18%.

Regarding `COc1cc(/C=C/c2noc(-c3ccccc3O)n2)ccc1OC(C)=O`, the “lipid storage change, negative = inhibition” value was -1.96% (inactive) and the cell number change came out at 8.42%.

As for `Cc1nn(S(=O)(=O)N2CCOCC2)c(C)c1Br`, the call was inactive and the cell number change turned out to be -1.55%.

`CC1CCN(C2(O)C(=O)Nc3ccc([N+](=O)[O-])cc32)CC1` (stereo unspecified): the “lipid storage change, negative = inhibition” value was 19.6% (inactive) and the cell number change amounted to -1.63%.

Consider `COc1ccc(CN2CCC(C)CC2)cc1OCc1ccccc1`, for which the “lipid storage change, negative = inhibition” value was 9.08% (inactive) and the cell number change amounted to 4.43%.

Regarding `Cc1ccc(-n2c(SCC(=O)NNC(=S)Nc3ccccc3)nc3ccccc3c2=O)cc1`, the “lipid storage change, negative = inhibition” value is 5% (inactive) and the cell number change is 9.73%.

In the case of `COc1ccccc1CNCc1cc(OC)c(OC)cc1OC`, the result was inactive and the cell number change is -2.42%.

Regarding `Cc1ccccc1CCN(C(=O)CN1C(=O)c2ccccc2S1(=O)=O)C(C(=O)NCC1CCCO1)c1ccncc1` (stereo unspecified), the “lipid storage change, negative = inhibition” value was 2.68% (inactive) and the cell number change amounted to -7.43%.

In the case of `CC(C)CNC(=O)NC(=O)COC(=O)C1CSC2(c3ccc(F)cc3)CCC(=O)N12` (stereo unspecified), the “lipid storage change, negative = inhibition” value was -8.94% (inactive) and the cell number change was 5.71%.

With `N#CC(c1ccc(F)cc1)c1ccc(C(=O)c2ccccc2)cc1` (stereo unspecified), the compound was classed as inactive and the cell number change was -0.0722%.

In the case of `CCOC(=O)Cc1csc(NC(=S)NC(=O)c2ccc(F)cc2)n1`, the Potency is 10.3 µM (active) and the cell number change was -14.9%.

Consider `COc1ccccc1NS(=O)(=O)c1cc(NC(=O)CCNC(C)=O)ccc1C`, for which the compound was called inactive and the cell number change is 9.21%.

`O=C(NCC1CCCCC1)c1ccccc1[N+](=O)[O-]`: the “lipid storage change, negative = inhibition” value is -19.7% (inactive) and the cell number change came out at 5.77%.

With `COc1ccc(OC)c(NC(=O)NCCCCc2ccccc2)c1`, the Potency was 2.91 µM (active) and the cell number change was -13.4%.

Regarding `CCN1CCN(S(=O)(=O)c2ccc(Cl)c(C(=O)N(C)C(c3ccccc3)c3ccccc3)c2)CC1`, the “lipid storage change, negative = inhibition” value was 17.2% (inactive).

On to `CC(=O)Nc1ccc(NC(=O)CC(NC(=O)c2ccccc2)c2ccccc2)cc1` (stereo unspecified), for which the “lipid storage change, negative = inhibition” value was 2.63% (inactive) and the cell number change amounted to 19%.

For `COc1cc(OC)cc(C(=O)NCC(=O)OCC(=O)c2cc(OC)ccc2OC)c1`, the Potency was 23.1 µM (active) and the cell number change is -7.21%.

Take `CCN(CC)CCn1c(=N)n(CC(O)c2ccco2)c2ccccc21` (stereo unspecified): the result was inactive and the cell number change is 6.57%.

For `COc1ccccc1C(=O)NCCC(=O)NCC1COc2ccccc2O1` (stereo unspecified), the Potency is 20.6 µM (active) and the cell number change was -11.7%.

Turning to `Cc1ccc(-n2ncc3c(=O)n(-c4ccc(C)c(C)c4)c(C)nc32)cc1`, the “lipid storage change, negative = inhibition” value was 20.1% (inactive) and the cell number change was -21%.

For `O=C(CCCOc1ccccc1)Nc1cccc(S(=O)(=O)N2CCCCCC2)c1`, the Potency is 0.651 µM (active) and the cell number change was -1%.

As to `CNC(C)C#Cc1ccc2oc3cccc(OC)c3c(=O)c2c1` (stereo unspecified), the “lipid storage change, negative = inhibition” value is -27.3% (inactive) and the cell number change was 16.5%.

In the case of `CCCCN(C(=O)CCC(=O)OCC(=O)NCc1ccccc1)c1c(N)n(CCC)c(=O)[nH]c1=O`, the compound was called inactive and the cell number change was -13.8%.

Turning to `CC1(C)CC2CC(C)(CN2C(=O)c2cc(-c3ccc(O)cc3)on2)C1` (stereo unspecified), the Potency is 0.92 µM (active) and the cell number change was 16.1%.

As to `CN1C(=O)C(O)(CC(=O)/C=C\c2ccc3c(c2)OCO3)c2ccccc21` (stereo unspecified), the Potency was 0.366 µM (active) and the cell number change is -43.9%.

For `O=C(O)c1cc(-c2cccnc2)nc2ccc(Br)cc12`, the “lipid storage change, negative = inhibition” value is 0.173% (inactive) and the cell number change is 9.56%.

As to `O=[N+]([O-])c1cc([N+](=O)[O-])c(N2CCCCCC2)cc1NCCO`, the “lipid storage change, negative = inhibition” value is -14% (inactive) and the cell number change was -19.4%.

In the case of `CN1CCN(S(=O)(=O)c2cccc(C(=O)Nc3ccccc3N3CCCC3)c2)CC1`, the “lipid storage change, negative = inhibition” value is -27.5% (inactive) and the cell number change was 9.72%.

Consider `Cc1cc(C(=O)Nc2c(C)nn(Cc3ccc(Cl)cc3)c2C)no1`, for which the “lipid storage change, negative = inhibition” value is -9.5% (inactive) and the cell number change is -17.6%.

As to `CC(C)(C)NC(=O)NC(=O)CN1CCCc2ccccc21`, the “lipid storage change, negative = inhibition” value was -1.35% (inactive) and the cell number change is -16.4%.

On to `Cc1nn(CC(=O)NC(C)C)c(C)c1[N+](=O)[O-]`, for which the “lipid storage change, negative = inhibition” value is 24.3% (inactive) and the cell number change is 17.1%.

Consider `Cn1cnnc1SCC(=O)Nc1ccc(F)cc1F`, for which the “lipid storage change, negative = inhibition” value is 16% (inactive) and the cell number change was -0.713%.

On to `O=C(Nc1cccc(NC(=O)c2ccccc2[N+](=O)[O-])n1)c1ccccc1[N+](=O)[O-]`, for which the “lipid storage change, negative = inhibition” value was -1.54% (inactive) and the cell number change was -14.1%.

On to `COc1ccc(NC(=O)CSCc2cc(=O)n3c(C)csc3n2)cc1`, for which the compound was classed as inactive and the cell number change is 4.18%.

Source of the values: PubChem BioAssay AID2685 (National Center for Advancing Translational Sciences (NCATS), 2010).
